The list is not random: actives were taken first. Their share in the collection is about 1.6%.
KCNQ2 inh – inhibitors of rat KCNQ2 potassium channel; O88943; CHO-K1 KCNQ2, FluxOR thallium flux, 20 min; stronger effect = lower value; B-score at 10 µM; 310,000 tested, 1.1% active;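 active = fluorescence ratio B-score at most minus 3 library SDs, with starting brightness B-score within 2 library SDs, cut at about -5.5 in these data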
Target sequence (O88943 whole entry, looked up): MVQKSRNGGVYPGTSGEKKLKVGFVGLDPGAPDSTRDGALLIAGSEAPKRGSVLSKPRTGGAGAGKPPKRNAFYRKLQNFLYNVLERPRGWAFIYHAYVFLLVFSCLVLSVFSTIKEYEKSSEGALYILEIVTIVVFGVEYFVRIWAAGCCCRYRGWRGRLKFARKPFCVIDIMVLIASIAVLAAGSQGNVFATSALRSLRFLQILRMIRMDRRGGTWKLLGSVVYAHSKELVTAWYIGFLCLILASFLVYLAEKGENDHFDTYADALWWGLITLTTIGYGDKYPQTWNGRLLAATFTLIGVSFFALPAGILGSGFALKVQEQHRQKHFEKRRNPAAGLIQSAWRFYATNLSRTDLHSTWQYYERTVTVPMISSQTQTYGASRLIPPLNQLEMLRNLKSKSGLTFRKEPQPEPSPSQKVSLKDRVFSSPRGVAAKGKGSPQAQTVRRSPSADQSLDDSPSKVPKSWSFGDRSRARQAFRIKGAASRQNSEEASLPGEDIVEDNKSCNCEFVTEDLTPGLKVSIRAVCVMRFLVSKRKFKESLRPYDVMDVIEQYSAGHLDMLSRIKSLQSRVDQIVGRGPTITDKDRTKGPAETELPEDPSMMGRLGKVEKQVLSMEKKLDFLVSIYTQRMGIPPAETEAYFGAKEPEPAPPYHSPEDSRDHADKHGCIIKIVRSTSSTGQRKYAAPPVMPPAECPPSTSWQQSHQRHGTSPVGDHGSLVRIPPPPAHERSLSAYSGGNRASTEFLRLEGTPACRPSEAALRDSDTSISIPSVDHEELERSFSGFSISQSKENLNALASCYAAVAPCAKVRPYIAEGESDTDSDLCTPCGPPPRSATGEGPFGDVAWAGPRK
KCNQ2 enhance – KCNQ2 (rat) channel potentiation | O88943 | CHO-K1 KCNQ2, FluxOR thallium flux fluorescence; stronger effect = higher value | B-score at 10 µM | 310,000 tested, 0.54% active;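 active = fluorescence ratio B-score at least 3 SD of library B-scores, with initial fluorescence B-score within 3 of them, cut at about 5.3 in these data; same plate scores as AID 2156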;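 also: B-score of peak minus minimum over baseline fluorescence ratio after K+ and Tl+ stimulus; positive B-score means potentiation of KCNQ2 with more thallium influx and brighter signal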
The depositor's hits bear a star; i = inactive; nt = no result given.

SMILES | KCNQ2 inh | KCNQ2 enhance
CCC1=NN(C(=O)COc2ccccc2)C(O)(c2ccc(Br)cc2)C1 (centres undefined) | -6* | -6
O=C(Nc1ccc(C(=O)O)cc1)/C(=C\c1ccc2c(c1)OCO2)NC(=O)c1ccco1 | i | 6.5*
COc1ccc(N2C(=O)CC(NCc3cccc(F)c3)C2=O)cc1 (centres undefined) | i | 0.55
CC(=O)c1cccc(OCc2cc(C(=O)NC3CCN(Cc4ccccc4)CC3)no2)c1 | i | 6.3*
COc1ccc(NC(=O)c2cn(-c3ccccc3)nc2-c2cc3ccccc3o2)cc1 | -6* | -6
COc1cc(CNCc2ccccn2)ccc1OCc1ccc(Cl)c(Cl)c1 | -5.9* | -5.9
O=S(=O)(NCCN1CCOCC1)c1ccc2c(c1)OCCO2 | i | nt
CC(=O)Nc1ccc(S(=O)(=O)NCC(=O)NC(C)c2ccc(S(N)(=O)=O)cc2)cc1 (centres undefined) | i | 1.5
O=C(CCOc1ccccc1)Nc1ccnn1C1CCN(Cc2ccc(CO)o2)CC1 | i | 1
C[C@@H]1CN(C(=O)c2nc3ccc(Cl)cn3c2CNCC[C@@H]2C[C@@H]3C=C[C@H]2C3)C[C@H](C)O1 | i | nt
COc1cccc(OC)c1OCC(O)CN1CCN(c2ccccc2F)CC1 (centres undefined) | i | nt
CCCCCSc1ncccc1C(=O)O | i | 0.8
Cc1cc(Oc2ccc(C(C)(C)C)cc2)nc(N2CCOCC2)n1 | -6.2* | -6.2
Cc1ccc(N(CC(=O)Nc2ccccc2-c2ccccc2)S(=O)(=O)c2ccccc2)c(C)c1 | -7.7* | -7.7
Cc1oc2c(c1C(=O)NCc1cc(C(=O)O)co1)CCCC2 | i | 0.94
O=C(O)c1cc(S(=O)(=O)N2CCOCC2)ccc1N1CCOCC1 | i | 1
COc1ccc(C2(C(=O)NCCc3ccccc3)CCCC2)cc1 | i | nt
CCc1ccc(NC(=O)CSCCO)cc1 | i | 0.6
Cc1sc(NC(=O)c2ccco2)c(C(c2cccnc2)N2CCN(CCO)CC2)c1C (centres undefined) | i | 1.1
C=CCN1C(=O)C(Cc2ccc(OCC)cc2)S/C1=N\N=C\c1cccs1 (centres undefined) | -5.6* | -5.6
O=C(Nc1ccc(Cl)cc1)N(C1=NCCC1)c1ccc(OC(F)F)cc1 | -5.7* | -5.7
CC(=O)OC1OCCOC1NC(=S)NCc1ccco1 (centres undefined) | i | nt
COc1ccc(-n2cccc2/C=C/[N+](=O)[O-])cc1 | -6.5* | -6.5
COC(=O)C1=C(C)N(Cc2ccccc2)C(=NCCCCO)N[C@H]1c1ccccc1 | i | nt
CN(CC(=O)Nc1ccccc1Br)C(=O)CCSc1ccc(F)cc1 | i | nt
SMILES | KCNQ2 inh | KCNQ2 enhance
CCn1c(CC(=O)Nc2cccc(Cl)c2Cl)nnc1SCCOc1ccc(OC)cc1 | -6.1* | -6.1
CCOC(=O)N1CCC(N2C(=O)c3ccccc3C2Nc2ccc(S(=O)(=O)N3CCCCC3)cc2)CC1 (centres undefined) | i | nt
CCCC(c1nnnn1CC(=O)OCC)N(Cc1cc2ccc(C)cc2[nH]c1=O)C1CCCC1 (centres undefined) | i | nt
O=C(CSc1nnc(-c2ccncc2)n1Cc1ccccc1)NC1CCCc2ccccc21 (centres undefined) | -5.8* | -5.8
COc1ccc2nc(NCc3ccccc3)[nH]c2c1 | i | 0.44
Cc1cccc(NC(=S)NC(=O)c2cc(-c3ccccc3)nc3ccccc23)c1 | i | 3.5
CCCOC(=O)C1=C(C)OC23OC(N)=C(C#N)C12C(=O)c1ccccc13 (centres undefined) | i | 1.5
C#CCN(C)Cc1ccccc1 | i | nt
CCNCc1ccc(OCc2cccs2)c(OCC)c1 | i | nt
CC(C)C(c1nnnn1C1CCCCC1)N1CCc2ccccc21 (centres undefined) | i | nt
CC(=O)c1c(C)[nH]c(C(=O)CN2C(=O)NC(C)(c3ccc4c(c3)OCCO4)C2=O)c1C (centres undefined) | i | 2.2
CN(C)/C=N/c1sc2c(c1C#N)CCCCC2 | i | 1.5
Cc1cc(=O)[nH]c(SCC(=O)Nc2cccc(C(F)(F)F)c2)n1 | i | 1.3
C=C(C)CNC(=S)N/N=C/C1=CCC2CC1C2(C)C (centres undefined) | i | 1.4
O=C(CSCc1ccc(Cl)cc1)NN=C1CCCC1 | i | 6.8*
CCOc1ccc(NC(=O)CCN2CCN(c3ccccc3F)CC2)cc1 | i | 1
O=C1N(c2ccccc2)c2ccccc2C1(Cc1ccncc1)Cc1ccncc1 | -5.6* | -5.6
CCCOc1ccc(C(=O)N2CCCC2C(=O)O)cc1 (centres undefined) | i | 1.2
O=C(CSc1cccc[n+]1[O-])N1CCc2ccccc21 | i | nt
COc1cc(/C=C2/C(=N)N3C(=NC2=O)SN=C3S(=O)(=O)C(C)C)ccc1OS(=O)(=O)c1ccccc1 | i | 1.7
Nc1ccc(C(=O)N2CCCC2)cc1 | i | 1
Cc1cc(NC(=O)CS(=O)(=O)c2cn(Cc3cccc(F)c3)c3ccccc23)no1 | -5.7* | -5.7
O=C(NCC1CCCO1)c1cccc2ccccc12 (centres undefined) | i | 0.01
O=C(Oc1c(-c2ccccc2Cl)oc2ccccc2c1=O)c1ccc(Cl)cc1 | -6.9* | -6.9
O=S(=O)(NNc1ccc(F)cc1F)c1cccc(Cl)c1 | i | 0.03
SMILES | KCNQ2 inh | KCNQ2 enhance
CC(C)Cc1nc(N2CCN(C(=O)c3ccccc3)CC2)c(C#N)c2c1CCC2 | -6.6* | -6.6
COc1ccc(NC(=O)C(Sc2nnc3ccccn23)c2ccccc2)cc1Cl (centres undefined) | i | nt
O=C(N/N=C/c1ccco1)C1CC1c1ccccc1 (centres undefined) | i | 20*
C=CCn1c(SCc2c(C)noc2C)nc2sc(C)c(C)c2c1=O | -6.5* | -6.5
COc1ccccc1N1CCN(/N=C/c2ccc(Cl)c([N+](=O)[O-])c2)CC1 | -6.1* | -6.1
O=C(CSc1nc2ccccc2nc1SCC(=O)N1CCCCC1)N1CCCCC1 | i | 0.43
Cc1nc(N2CCN(c3ccccn3)CC2)c2c(C)c(C(=O)Nc3c(C)cc(Br)cc3C)sc2n1 | -7.9* | -7.9
Cc1cc2oc(=O)cc(CN3CCc4ccccc43)c2cc1Cl | -6.4* | -6.4
CCc1nc(C)cn1S(=O)(=O)c1cc(F)ccc1OC | i | 1.9
COc1ccc(CC(=O)Nc2cccc(-c3nnc(-c4cccc(C)c4)o3)c2)cc1OC | -7* | -7
CCOc1ncccc1C(=O)Nc1ccc2nc(C)sc2c1 | i | 0.2
CCOC(=O)CSC1=C(C#N)C(c2ccco2)C(C(=O)Nc2cccc(C(F)(F)F)c2)=C(C)N1 (centres undefined) | -7.2* | -7.2
COCCN(C(=O)c1ccccc1)c1nc(-c2ccc(OC)cc2)cs1 | i | nt
CS(=O)(=O)c1ccccc1C(=O)Nc1ccccc1Cc1ccccc1 | i | 0.14
O=C(NN1C(=O)/C(=C/c2ccc(O)cc2)SC1=S)c1ccccc1O | -6* | -6
O=[N+]([O-])c1ccc(NCc2ccncc2)cc1 | i | nt
CC(C)CC(C)NC(=O)c1ccc(C(F)(F)F)cc1 (centres undefined) | i | 2.2
COc1ccc(C(C)=O)cc1CSc1nnnn1-c1ccc(O)cc1 | i | nt
CCCCS(=O)CC(COC)OC(=O)c1ccccc1 (centres undefined) | i | 0.03
O=C(NCCCN1CCCC1=O)c1cc(-c2ccc3c(c2)OCO3)nc2ccccc12 | i | nt
CC1(C)CC(=O)C(C(C2=C(O)CC(C)(C)CC2=O)c2cccs2)C(=O)C1 (centres undefined) | i | 6.2*
CCOC(=O)N1CCN(C(=O)c2ccc(CS(=O)(=O)c3ccccc3OC)o2)CC1 | i | 0.24

Assay outcomes deposited in PubChem by Johns Hopkins Ion Channel Center.
